Test [1] in a line: BSK_3C_VCAM1: BioMAP Diversity Plus: 3C Assay for Vascular cell adhesion molecule 1 (VCAM1) Biomarker Activity (AID 2282999). Particulars: BioMAP 3C HUVEC, VCAM1 ELISA, cytokine-stimulated; actives raise or lower the signal. An outline of the steps: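 Activity fitted in both directions relative to DMSO, with ELISA measurement of the surface marker on primary HUVEC (3C) at 24 h post-treatment; parallel SRB staining (0.1% SRB, TCA-fixed, 560 nm) flagged overt cytotoxicity.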

Test [2] is described as follows: BSK_4H_Eotaxin3: BioMAP Diversity Plus: 4H Assay for Eotaxin 3 Biomarker Activity (AID 2283000).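 For outcome: CCL26 protein level quantified by ELISA in parallel with SRB cytotoxicity check.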 The settings on record: primary human endothelial cells (HUVEC); actives raise or lower the signal. An outline of the steps: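 Endothelial primary cells (human umbilical vein) exposed to compound for 24 h. ELISA detection of Eotaxin-3.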
The target of test [3] is human Peroxisome Proliferator-activated Receptor delta (PPARd), PPARD (gene 5467) (UniProt Q03181). Nature of the test: ATG_PPARd_TRANS: Attagene TRANS-FACTORIAL HepG2 Assay for human Peroxisome Proliferator-activated Receptor delta (PPARd) (AID 2283002; active = hit-call score of the fitted dose curve at least 0.9, where 1 is the maximum). An outline of the steps:
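Transient HepG2 transfection (multiple GAL4-UAS RTUs, chimeric receptor-Gal4); 24 h dosing; total RNA → oligo(dT) RT → PCR → 6-FAM primer extension → HpaI cut → CE. Positive direction vs DMSO.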

Read-out in test [4]: Intercellular Adhesion Molecule 1 (ICAM1), ICAM1 (gene 3383)
The test can be described thus: BSK_3C_ICAM1: BioMAP Diversity Plus: 3C Assay for Intercellular Adhesion Molecule 1 (ICAM1) Biomarker Activity (AID 2283003). Particulars: primary human endothelial cells (HUVEC); actives raise or lower the signal. In outline:
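Using DMSO as baseline, bidirectional curve fitting was applied to ICAM-1 ELISA signals from HUVEC in the 3C system, measured 24 h after compound addition.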

Test [5] is described as follows: BSK_3C_Proliferation: Cell Proliferation Assessment in the BioMAP Diversity Plus: 3C Assay (AID 2283006).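 For AC50: potency may reflect either rise or fall in cell number versus DMSO.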 The settings on record: primary human endothelial cells (HUVEC). An outline of the steps:
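Measured here: sulforhodamine B (0.1%) staining of TCA-fixed sub-confluent umbilical vein endothelial cultures 48 h post-dosing, absorbance 560 nm. DMSO served as negative control and baseline; both signal gain and loss were modelled.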

Test [6] addresses Peroxisome proliferator-activated receptor gamma (Homo sapiens) (UniProt P37231). The test can be described thus: ATG_PPARg_TRANS: Attagene TRANS-FACTORIAL HepG2 Assay for human Peroxisome Proliferator-activated Receptor-gamma (PPARg) (AID 2283007; active = hit-call score of the fitted dose curve at least 0.9, where 1 is the maximum). In outline:
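Chimeric NR-Gal4 transactivation is measured in transiently transfected HepG2 cells by reporter mRNA induction at 24 h. Detection uses RT-PCR with fluorescent labelling and capillary electrophoresis; DMSO defines baseline.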

In test [7] the target is Nuclear receptor subfamily 1 group I member 2 (Homo sapiens) (UniProt O75469). The test can be described thus: ATG_PXR_TRANS: Attagene TRANS-FACTORIAL HepG2 Assay for human Pregnane X Receptor (PXR) (AID 2283008; active = hit-call score of the fitted dose curve at least 0.9, where 1 is the maximum). An outline of the steps: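 Multiplexed TRANS reporter panel in HepG2; this component tracks PXR-Gal4-driven reporter mRNA after 24 h dosing, measured by RT-PCR with capillary electrophoresis fluorescence, fitted against DMSO.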

In test [8] the target is human RAR-related Orphan Receptor beta (RORb), RORB (gene 6096) (UniProt Q92753). Nature of the test: ATG_RORb_TRANS: Attagene TRANS-FACTORIAL HepG2 Assay for human RAR-related Orphan Receptor beta (RORb) (AID 2283010; active = hit-call score of the fitted dose curve at least 0.9, where 1 is the maximum). An outline of the steps: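 Multiplexed transcription-factor reporter assay: HepG2 cells transiently carrying NR-Gal4/GAL4-UAS constructs, 24 h treatment, mRNA quantified by RT-PCR plus capillary electrophoresis fluorescence; activity scored as induction over DMSO.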

In test [9] the target is human RAR-related Orphan Receptor gamma (RORg), RORC (gene 6097) (UniProt P51449). Nature of the test: ATG_RORg_TRANS: Attagene TRANS-FACTORIAL HepG2 Assay for human RAR-related Orphan Receptor gamma (RORg) (AID 2283011; active = hit-call score of the fitted dose curve at least 0.9, where 1 is the maximum). In outline:
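Activity is scored as increase in GAL4-UAS reporter mRNA over DMSO, detected by fluorescent RT-PCR and capillary electrophoresis in HepG2 cells transiently expressing a RORg-Gal4 chimera, 24 h after dosing.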

The target in test [10] is Retinoic acid receptor RXR-alpha (Homo sapiens) (UniProt P19793). The test can be described thus: ATG_RXRa_TRANS: Attagene TRANS-FACTORIAL HepG2 Assay for human Retinoid X Receptor alpha (RXRa) (AID 2283012; active = hit-call score of the fitted dose curve at least 0.9, where 1 is the maximum). In outline: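 Chimeric NR-GAL4 trans-activation in HepG2, 24 h treatment; reporter transcripts quantified by fluorescence on capillary electrophoresis, analysed for upward change from DMSO.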

The target in test [11] is human Thyroid Receptor alpha (THRa1), THRA (gene 7067) (UniProt P10827). Nature of the test: ATG_THRa1_TRANS: Attagene TRANS-FACTORIAL HepG2 Assay for human Thyroid Receptor alpha (THRa1) (AID 2283014; active = hit-call score of the fitted dose curve at least 0.9, where 1 is the maximum). In outline:
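First, HepG2 cells receive multiple GAL4-UAS reporter units and the chimeric receptor. They are then dosed for 24 h, after which RNA is reverse-transcribed, amplified, labelled, HpaI-cut and sized by capillary electrophoresis; gain relative to DMSO is scored.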

Read-out in test [12]: E-selectin (Homo sapiens) (UniProt P16581)
The test can be described thus: BSK_3C_Eselectin: BioMAP Diversity Plus: 3C Assay for Eselectin Biomarker Activity (AID 2283015).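 For outcome: cell surface E-selectin protein quantified by ELISA 24 h after dosing.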 The settings on record: primary human endothelial cells (HUVEC); actives raise or lower the signal. In outline:
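Human vascular endothelium from umbilical vein is exposed to test chemicals for 24 h. E-selectin levels are read by ELISA and compared with DMSO controls.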

Read-out in test [13]: Interleukin-1 alpha (IL1a), IL1A (gene 3552)
The test can be described thus: BSK_BE3C_IL1a: BioMAP Diversity Plus: BE3C Assay for Interleukin-1 alpha (IL1a) Biomarker Activity (AID 2283016). Particulars: primary human bronchial epithelial cells; actives raise or lower the signal. An outline of the steps: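 Measured in human lung primary bronchial epithelial cells: IL-1a by ELISA at 24 h after dosing, with bidirectional fitting against DMSO.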

Read-out in test [14]: Monocyte Chemoattractant Protein-1 (MCP1), CCL2 (gene 6347)
The test can be described thus: BSK_3C_MCP1: BioMAP Diversity Plus: 3C Assay for Monocyte Chemoattractant Protein-1 (MCP1) Biomarker Activity (AID 2283017). Particulars: primary human endothelial cells (HUVEC); actives raise or lower the signal. An outline of the steps: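 Endothelial cells from human umbilical vein are dosed with chemical, cultured 24 h, then assayed for MCP-1 by ELISA; both increases and decreases are modelled against DMSO controls.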

Read-out in test [15]: Monocyte Chemoattractant Protein-1 (MCP1), CCL2 (gene 6347)
The test can be described thus: BSK_4H_MCP1: BioMAP Diversity Plus: 4H Assay for Monocyte Chemoattractant Protein-1 (MCP1) Biomarker Activity (AID 2283018). Particulars: primary human endothelial cells (HUVEC); actives raise or lower the signal. An outline of the steps:
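Primary human umbilical vein endothelium is exposed to chemical for 24 h before MCP-1 is assayed by ELISA. Concentration-response fitted bidirectionally relative to DMSO.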

The target in test [16] is human Peroxisome Proliferator-activated Receptor alpha (PPARa), PPARA (gene 5465) (UniProt Q07869). The test can be described thus: ATG_PPARa_TRANS: Attagene TRANS-FACTORIAL HepG2 Assay for human Peroxisome Proliferator-activated Receptor alpha (PPARa) (AID 2283001; active = hit-call score of the fitted dose curve at least 0.9, where 1 is the maximum). An outline of the steps:
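Transfected HepG2 cells treated with test chemical for 24 h. RNA isolated, reverse-transcribed with oligo(dT), PCR-amplified, FAM-labelled and HpaI-digested. Fragments sized by capillary electrophoresis; gain-of-signal fit relative to DMSO.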

Test [17] addresses human Retinoic Acid Receptor beta (RARb), RARB (gene 5915) (UniProt P10826). The test can be described thus: ATG_RARb_TRANS: Attagene TRANS-FACTORIAL HepG2 Assay for human Retinoic Acid Receptor beta (AID 2283004; active = hit-call score of the fitted dose curve at least 0.9, where 1 is the maximum). An outline of the steps: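 HepG2, transient MRTU transfection, NR–Gal4 chimera, 24 h treatment; RT-PCR plus CE fluorescence detection of reporter mRNA; gain of signal vs DMSO.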

Test [18] addresses human Retinoid X Receptor beta (RXRb), RXRB (gene 6257) (UniProt P28702). Nature of the test: ATG_RXRb_TRANS: Attagene TRANS-FACTORIAL HepG2 Assay for human Retinoid X Receptor beta (RXRb) (AID 2283013; active = hit-call score of the fitted dose curve at least 0.9, where 1 is the maximum). In outline: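 After a 24 h incubation with test chemical, transfected HepG2 cells carrying NR-Gal4 fusions and GAL4-UAS reporter transcription units yield RNA whose reporter cDNA is FAM-labelled, HpaI-cut and sized by capillary electrophoresis; increases over DMSO are scored.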

The target of test [19] is Retinoic acid receptor alpha (Homo sapiens) (UniProt P10276). The test can be described thus: ATG_RARa_TRANS: Attagene TRANS-FACTORIAL HepG2 Assay for human Retinoic Acid Receptor alpha (RARa) (AID 2283005; active = hit-call score of the fitted dose curve at least 0.9, where 1 is the maximum). In outline:
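Reporter transcripts, measured by RT-PCR with fluorescent labeling and capillary electrophoresis after 24 h dosing, reflect activity of an exogenous human RARa–GAL4 fusion in transiently transfected HepG2. Fitted for increase relative to DMSO.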

For test [20], the target named is human Retinoic Acid Receptor gamma (RARg), RARG (gene 5916) (UniProt P13631). Nature of the test: ATG_RARg_TRANS: Attagene TRANS-FACTORIAL HepG2 Assay for human Retinoic Acid Receptor gamma (RARg) (AID 2283009; active = hit-call score of the fitted dose curve at least 0.9, where 1 is the maximum). An outline of the steps:
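Gain-of-signal relative to DMSO is reported from fluorescent capillary electrophoresis of RT-PCR reporter products. These came from HepG2 cells expressing transfected RARg-GAL4 chimeras with UAS reporters, harvested 24 h after dosing.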

Records with an inconclusive call do not appear. Active and inactive are the calls of the source. Rule for the calls, unless noted: active = hit-call score of the fitted dose curve at least 0.9, where 1 is the maximum; inactive = score below 0.9.

Chain of Nuclear receptor subfamily 1 group I member 2 (Homo sapiens) (O75469 whole entry, looked up, the tested form may be a part): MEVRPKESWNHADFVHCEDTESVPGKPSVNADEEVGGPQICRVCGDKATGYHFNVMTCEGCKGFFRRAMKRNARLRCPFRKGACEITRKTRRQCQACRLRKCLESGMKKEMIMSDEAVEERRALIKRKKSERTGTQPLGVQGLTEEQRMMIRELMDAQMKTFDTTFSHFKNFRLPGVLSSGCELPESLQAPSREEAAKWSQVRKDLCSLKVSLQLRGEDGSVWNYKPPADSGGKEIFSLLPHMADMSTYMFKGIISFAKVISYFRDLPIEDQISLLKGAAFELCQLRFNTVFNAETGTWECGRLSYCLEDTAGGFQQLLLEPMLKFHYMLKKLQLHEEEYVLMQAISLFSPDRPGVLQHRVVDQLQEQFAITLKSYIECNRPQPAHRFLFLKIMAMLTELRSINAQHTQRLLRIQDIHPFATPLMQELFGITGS
Chain of Peroxisome proliferator-activated receptor gamma (Homo sapiens) (P37231 whole entry, looked up, the tested form may be a part): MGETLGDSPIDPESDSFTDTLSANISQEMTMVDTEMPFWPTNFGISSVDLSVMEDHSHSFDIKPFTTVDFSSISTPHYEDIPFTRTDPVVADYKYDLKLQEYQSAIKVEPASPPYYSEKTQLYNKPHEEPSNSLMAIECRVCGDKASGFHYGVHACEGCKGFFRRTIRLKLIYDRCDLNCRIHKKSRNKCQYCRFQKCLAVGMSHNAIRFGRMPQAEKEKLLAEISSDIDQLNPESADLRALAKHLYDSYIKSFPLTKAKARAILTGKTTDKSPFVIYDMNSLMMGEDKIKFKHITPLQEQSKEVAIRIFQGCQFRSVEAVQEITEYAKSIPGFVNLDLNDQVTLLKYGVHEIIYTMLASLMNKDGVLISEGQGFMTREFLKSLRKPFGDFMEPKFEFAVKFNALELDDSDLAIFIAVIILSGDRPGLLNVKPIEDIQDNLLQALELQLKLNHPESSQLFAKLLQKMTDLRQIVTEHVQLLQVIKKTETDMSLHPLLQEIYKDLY
Chain of human RAR-related Orphan Receptor gamma (RORg), RORC (gene 6097) (P51449 whole entry, looked up, the tested form may be a part): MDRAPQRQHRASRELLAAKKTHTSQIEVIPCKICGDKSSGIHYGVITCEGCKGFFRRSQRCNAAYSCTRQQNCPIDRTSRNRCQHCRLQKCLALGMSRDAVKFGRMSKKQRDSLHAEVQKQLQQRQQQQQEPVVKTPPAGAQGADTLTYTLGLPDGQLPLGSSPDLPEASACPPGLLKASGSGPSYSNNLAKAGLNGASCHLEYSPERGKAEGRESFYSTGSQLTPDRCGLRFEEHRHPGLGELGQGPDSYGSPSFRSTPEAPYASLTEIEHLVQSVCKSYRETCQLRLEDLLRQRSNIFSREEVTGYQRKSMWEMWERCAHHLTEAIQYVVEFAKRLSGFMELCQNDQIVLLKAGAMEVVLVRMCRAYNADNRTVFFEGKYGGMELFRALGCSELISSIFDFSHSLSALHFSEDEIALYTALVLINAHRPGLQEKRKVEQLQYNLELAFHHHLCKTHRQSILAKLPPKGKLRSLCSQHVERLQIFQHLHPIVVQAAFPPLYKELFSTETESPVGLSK
Chain of Retinoic acid receptor RXR-alpha (Homo sapiens) (P19793 whole entry, looked up, the tested form may be a part): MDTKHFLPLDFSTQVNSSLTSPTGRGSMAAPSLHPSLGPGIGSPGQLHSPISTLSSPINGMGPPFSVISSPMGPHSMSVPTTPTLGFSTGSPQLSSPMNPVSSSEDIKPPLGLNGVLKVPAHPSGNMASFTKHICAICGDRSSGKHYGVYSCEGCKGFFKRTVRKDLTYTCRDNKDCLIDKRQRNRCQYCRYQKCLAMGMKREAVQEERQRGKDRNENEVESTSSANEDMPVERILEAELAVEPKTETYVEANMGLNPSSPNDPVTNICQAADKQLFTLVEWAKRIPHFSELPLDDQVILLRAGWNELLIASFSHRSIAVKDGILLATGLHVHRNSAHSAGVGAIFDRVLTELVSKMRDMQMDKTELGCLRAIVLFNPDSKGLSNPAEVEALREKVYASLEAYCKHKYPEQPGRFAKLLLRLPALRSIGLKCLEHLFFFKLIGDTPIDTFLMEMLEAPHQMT
Chain of human RAR-related Orphan Receptor beta (RORb), RORB (gene 6096) (Q92753 whole entry, looked up, the tested form may be a part): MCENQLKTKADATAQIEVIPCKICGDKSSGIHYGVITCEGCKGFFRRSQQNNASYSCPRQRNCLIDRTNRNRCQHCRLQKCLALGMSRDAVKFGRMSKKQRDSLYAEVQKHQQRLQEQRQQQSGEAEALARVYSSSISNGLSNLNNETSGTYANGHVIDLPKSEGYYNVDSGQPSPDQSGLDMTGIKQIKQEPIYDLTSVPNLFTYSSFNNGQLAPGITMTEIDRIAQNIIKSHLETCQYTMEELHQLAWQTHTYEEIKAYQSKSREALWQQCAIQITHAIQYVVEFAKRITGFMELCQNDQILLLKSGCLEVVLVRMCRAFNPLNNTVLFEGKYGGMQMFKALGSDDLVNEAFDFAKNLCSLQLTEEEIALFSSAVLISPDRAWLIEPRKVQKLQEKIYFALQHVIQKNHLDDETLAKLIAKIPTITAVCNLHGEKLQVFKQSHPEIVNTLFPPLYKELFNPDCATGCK
Chain of E-selectin (Homo sapiens) (P16581 whole entry, looked up): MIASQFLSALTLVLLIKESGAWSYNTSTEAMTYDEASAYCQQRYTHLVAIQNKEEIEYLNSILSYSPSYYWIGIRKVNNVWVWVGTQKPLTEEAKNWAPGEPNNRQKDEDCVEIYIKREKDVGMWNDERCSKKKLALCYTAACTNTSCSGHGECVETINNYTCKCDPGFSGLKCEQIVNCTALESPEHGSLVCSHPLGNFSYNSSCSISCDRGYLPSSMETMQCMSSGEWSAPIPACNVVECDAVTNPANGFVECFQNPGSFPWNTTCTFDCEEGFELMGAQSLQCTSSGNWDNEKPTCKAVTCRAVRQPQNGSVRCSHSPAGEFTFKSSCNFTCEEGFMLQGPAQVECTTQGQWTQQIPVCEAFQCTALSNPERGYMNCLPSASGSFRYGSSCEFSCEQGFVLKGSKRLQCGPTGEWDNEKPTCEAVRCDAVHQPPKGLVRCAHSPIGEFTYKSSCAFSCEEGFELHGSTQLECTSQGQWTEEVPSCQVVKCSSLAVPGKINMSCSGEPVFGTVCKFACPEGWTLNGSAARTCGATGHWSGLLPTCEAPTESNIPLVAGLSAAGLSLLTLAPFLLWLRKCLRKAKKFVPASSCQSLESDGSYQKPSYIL
Chain of human Thyroid Receptor alpha (THRa1), THRA (gene 7067) (P10827 whole entry, looked up, the tested form may be a part): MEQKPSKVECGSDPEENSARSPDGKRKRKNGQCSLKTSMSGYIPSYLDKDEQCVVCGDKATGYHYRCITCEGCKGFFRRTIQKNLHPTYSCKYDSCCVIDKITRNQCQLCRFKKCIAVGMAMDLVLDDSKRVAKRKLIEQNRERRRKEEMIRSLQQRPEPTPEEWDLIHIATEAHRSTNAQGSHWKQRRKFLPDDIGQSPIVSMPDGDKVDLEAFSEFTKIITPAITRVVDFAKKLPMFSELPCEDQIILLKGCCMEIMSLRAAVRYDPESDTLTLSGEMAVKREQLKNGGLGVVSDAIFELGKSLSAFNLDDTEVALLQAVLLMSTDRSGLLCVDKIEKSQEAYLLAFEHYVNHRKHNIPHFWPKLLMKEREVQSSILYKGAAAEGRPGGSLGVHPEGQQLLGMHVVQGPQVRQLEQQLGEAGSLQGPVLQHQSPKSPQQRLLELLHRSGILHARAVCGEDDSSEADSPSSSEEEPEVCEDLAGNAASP
Chain of human Retinoic Acid Receptor beta (RARb), RARB (gene 5915) (P10826 whole entry, looked up, the tested form may be a part): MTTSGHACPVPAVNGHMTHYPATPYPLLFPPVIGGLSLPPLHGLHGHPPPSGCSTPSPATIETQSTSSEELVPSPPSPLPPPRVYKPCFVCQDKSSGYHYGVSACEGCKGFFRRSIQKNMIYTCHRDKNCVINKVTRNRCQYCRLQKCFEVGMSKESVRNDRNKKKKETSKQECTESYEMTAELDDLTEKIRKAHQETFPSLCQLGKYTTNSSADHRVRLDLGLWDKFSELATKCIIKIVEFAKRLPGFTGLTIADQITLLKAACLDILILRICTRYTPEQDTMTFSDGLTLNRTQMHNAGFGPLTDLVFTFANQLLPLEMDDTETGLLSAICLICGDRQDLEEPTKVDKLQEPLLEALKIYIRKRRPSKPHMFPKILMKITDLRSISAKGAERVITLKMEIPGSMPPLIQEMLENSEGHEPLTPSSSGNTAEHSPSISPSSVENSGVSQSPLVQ
Chain of human Peroxisome Proliferator-activated Receptor delta (PPARd), PPARD (gene 5467) (Q03181 whole entry, looked up, the tested form may be a part): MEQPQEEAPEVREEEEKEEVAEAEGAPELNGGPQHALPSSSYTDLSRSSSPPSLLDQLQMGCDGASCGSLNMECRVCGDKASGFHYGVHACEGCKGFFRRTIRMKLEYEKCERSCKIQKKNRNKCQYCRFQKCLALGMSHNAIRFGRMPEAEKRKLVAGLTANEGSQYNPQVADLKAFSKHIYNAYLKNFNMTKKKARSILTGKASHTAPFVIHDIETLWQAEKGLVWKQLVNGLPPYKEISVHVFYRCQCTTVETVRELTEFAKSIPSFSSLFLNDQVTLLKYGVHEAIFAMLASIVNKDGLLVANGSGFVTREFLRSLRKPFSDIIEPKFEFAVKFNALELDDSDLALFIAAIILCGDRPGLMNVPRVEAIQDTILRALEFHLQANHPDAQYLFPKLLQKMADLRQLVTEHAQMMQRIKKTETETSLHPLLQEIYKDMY
Chain of human Retinoid X Receptor beta (RXRb), RXRB (gene 6257) (P28702 whole entry, looked up, the tested form may be a part): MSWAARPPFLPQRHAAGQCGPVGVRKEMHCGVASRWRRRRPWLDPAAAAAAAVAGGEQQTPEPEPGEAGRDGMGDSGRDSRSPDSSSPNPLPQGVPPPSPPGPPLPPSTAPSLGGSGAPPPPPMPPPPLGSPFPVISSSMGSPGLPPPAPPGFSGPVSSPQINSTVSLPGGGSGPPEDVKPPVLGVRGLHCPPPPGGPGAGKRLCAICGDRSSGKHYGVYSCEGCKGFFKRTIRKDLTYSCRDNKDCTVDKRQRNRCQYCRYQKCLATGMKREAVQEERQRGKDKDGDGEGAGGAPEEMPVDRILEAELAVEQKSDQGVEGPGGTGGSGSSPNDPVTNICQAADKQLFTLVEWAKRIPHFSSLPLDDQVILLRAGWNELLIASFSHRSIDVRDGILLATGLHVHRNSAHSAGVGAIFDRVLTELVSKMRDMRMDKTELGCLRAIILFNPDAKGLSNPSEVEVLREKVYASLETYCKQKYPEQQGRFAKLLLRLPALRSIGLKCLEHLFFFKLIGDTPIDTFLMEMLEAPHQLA

As for `CC(C)N1C(=O)N(c2ccccc2)CSC1=NC(C)(C)C`, the half-maximal activity concentration (AC50) is 32 µM (active) in test [1]; 31.2 µM (active) in [2]; 16.4 µM (active) in test [5]; 16 µM (active) in [12]; 31.3 µM (active) in test [14]; 30.4 µM (active) in [15]. Besides, the result in [3], in test [4], in test [6], in test [7], in test [8] and in test [9] was inactive. In addition, the outcome in test [10], in test [11] and in test [13] was inactive.

Turning to `COC(=O)NS(=O)(=O)c1ccc(N)cc1`, the outcome in [1], in test [2], in test [16], in [4], in test [5] and in test [6] was inactive. The outcome in [7], in test [9], in test [12], in test [13] and in test [15] was inactive.

As to `CC(C)NC(=O)N1CC(=O)N(c2cc(Cl)cc(Cl)c2)C1=O`, the outcome in [1], in test [2], in test [4], in test [5], in test [10] and in test [13] was inactive. For the same compound, the result in test [14] and in test [15] was inactive. Further, the values for the AC50 in test [6] and in [7] were 23.4 µM (active) and 10.6 µM (active), respectively.

For `O=C(O)c1c(Cl)ccc2cc(Cl)cnc12`, the outcome in [1], in test [2], in test [16], in test [4], in test [5] and in [6] was inactive. Also, the outcome in [11], in test [12], in [13], in test [14] and in test [15] was inactive.

With `COc1ccc(-c2ccccc2)cc1NNC(=O)OC(C)C`, the outcome in test [1], in test [2], in test [4], in test [17], in [5] and in test [7] was inactive. In addition, the result in test [8], in [10], in test [18], in [12], in test [13] and in test [14] was inactive. Moreover, in test [15], the outcome was inactive. Also, the AC50 in test [6] is 50 µM (active).

Regarding `CCSC(=O)N1CCCCCC1`, the result in [1], in [2], in [3], in test [4], in [17] and in test [19] was inactive. Besides, the outcome in test [5], in test [6], in test [20], in test [8], in test [9] and in test [10] was inactive. Further, the compound was called inactive in [18], in test [12], in test [13] and in test [15]. The concentration at half-maximal activity (AC50) in test [7] is 84.4 µM (active).

Source of the values: PubChem BioAssay (EPA / NIEHS).
